In PubChem BioAssay (NCI):
About 79,000 compounds went through this panel and 15% of them were active in at least one assay; those are over-represented in the sample as a whole. A number with no mark means an inactive call. Active and inactive are the calls of the source. Rule as the data show it: active = growth inhibition above about 70%; inactive = the rest.

Key:
[1] = NCI Yeast Anticancer Drug Screen. Data for the rad50 strain (AID 155);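 also: 0% = growth of vehicle-only cultures of the same strain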; conditions: S. cerevisiae rad50 strain growth inhibition, active compounds read high
Procedure, shortened: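 Genetically altered yeast (DNA repair pathway); compound treatment; growth inhibition vs vehicle ctrl.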

[2] = NCI Yeast Anticancer Drug Screen. Data for the mec2-1 strain (AID 157); conditions: S. cerevisiae mec2-1 strain, active compounds read high
Procedure, shortened: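 Test agents were screened against the mec2-1 yeast strain, with defined DNA repair or cell cycle alteration. Growth was scored as inhibition against vehicle-only controls.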

[3] = NCI Yeast Anticancer Drug Screen. Data for the sgs1 mgt1 strain (AID 161);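 also: 0% = growth of cultures given vehicle only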; conditions: S. cerevisiae sgs1 mgt1 strain, active compounds read high
Procedure, shortened: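 Genetically altered yeast, compound exposure, growth inhibition relative to vehicle.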

[4] = NCI Yeast Anticancer Drug Screen. Data for the cln2 rad14 strain (AID 165);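 also: 0% = growth equal to vehicle treated cultures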; conditions: S. cerevisiae cln2 rad14 strain, active compounds read high
Procedure, shortened: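 Growth of compound-exposed yeast (cln2 rad14 genotype) measured and expressed as inhibition relative to vehicle.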

[5] = NCI Yeast Anticancer Drug Screen. Data for the bub3 strain (AID 167); conditions: S. cerevisiae bub3 mutant strain, active compounds read high
Procedure, shortened: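 Yeast carrying a defined mutation is treated with each compound, and growth is compared with that of vehicle-exposed cells to give inhibition.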

[6] = NCI Yeast Anticancer Drug Screen. Data for the mlh1 rad18 strain (AID 175); conditions: S. cerevisiae mlh1 rad18 strain growth inhibition, active compounds read high
Procedure, shortened: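 In this whole-cell yeast screen, a strain with altered DNA damage repair is challenged with compound, and its growth is measured against matched vehicle-treated controls.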

[7] = at 5.0 µM (retest, dose inferred, filed as 0.5)
[8] = at 50.0 µM (retest, dose inferred, filed as 5.0)

Compound | growth inhibition [1, 7] [%] | growth inhibition [1, 8] | growth inhibition ([1]; at 50.0 µM) | growth inhibition [2, 7] [%] | growth inhibition [2, 8] | growth inhibition ([2]; at 50.0 µM) | growth inhibition [3, 7] [%] | growth inhibition [3, 8] | growth inhibition ([3]; at 50.0 µM) | growth inhibition [4, 7] | growth inhibition [4, 8] | growth inhibition ([4]; at 50.0 µM) | growth inhibition [5, 7] | growth inhibition [5, 8] | growth inhibition ([5]; at 50.0 µM) | growth inhibition [6, 7] [%] | growth inhibition [6, 8] | growth inhibition ([6]; at 50.0 µM)
CCCCCCCCCCCCCCCCCC(=O)OCCN1C(=O)c2ccccc2C1=O | -1 | 4% | -5.4% | 10 | -10% | 9.15% | 5 | 12% | 17.7% | -1% | -6% | 71.7% (active) | -4% | -8% | 44% | -2 | -11% | 43.3%
COc1ccc(/C=C2\C(=O)N(C)C(=O)c3cc(OC)c(OC)cc32)cc1OC | 1 | 12% | 61.4% | 0 | 16% | 47.5% | -3 | -4% | 62.9% | 0% | 19% | 46.6% | 5% | 32% | 39.5% | 2 | 19% | 65%
O=C(Nc1ccc(C2=NCCN2)cc1)c1ccc(C(=O)Nc2ccc(C3=NCCN3)cc2)c(Cl)c1 | 42 | 97% (active) | 51.2% | 25 | 98% (active) | 78.7% (active) | 57 | 99% (active) | 76% (active) | 43% | 96% (active) | 80% (active) | 54% | 98% (active) | 68.5% | 35 | 95% (active) | 87.8% (active)
S=C(Nc1ccc(Cl)c(Cl)c1)N1c2ccccc2-n2cccc2C1c1cccnc1 (stereo not given) | 49 | 99% (active) | 80.8% (active) | 46 | 99% (active) | 84.5% (active) | 59 | 94% (active) | 85% (active) | 91% (active) | 94% (active) | 84.7% (active) | 72% (active) | 89% (active) | 84% (active) | 45 | 100% (active) | 87.8% (active)
C=CC[P+](CC[P+](CC=C)(c1ccccc1)c1ccccc1)(c1ccccc1)c1ccccc1 | -2 | -3% | 2.6% | -1 | -4% | -0.25% | -2 | 1% | 16.6% | -5% | -10% | -31.6% | -3% | -3% | 6.8% | 1 | -1% | 52.2%
